Prostate diff: activators of LNCaP prostate cell differentiation | flow cytometry side scatter, 4 d | side scatter shift, % at 10 µM | 0.56% of 24,000 active | AID 795;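 active = side scatter shift above 30%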;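 also: androgen-responsive LNCaP prostate cancer cells in charcoal-stripped serum medium; percent of cells past a gate set so DMSO wells show 10% shift; higher shift means more granular cells and more differentiation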
26S disassembly: blocks ATP-dependent breakdown of the yeast 26S proteasome; anti-FLAG beads, GFP-proteasome disassembly, flow cytometry; AID 751; 0.2% of 24,000 active; inhibition of disassembly, % (concentration not given with the values);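 active = inhibition of disassembly above about 33%, limit read from the data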;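 also: plate controls were ATP control with full disassembly for no effect and ATP-gamma-S intact proteasomes for full effect; higher percent means more bead fluorescence retained so stronger block of disassembly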
S aureus QS inh: S. aureus quorum sensing inhibition | inhibition, % at 2 µM | S. aureus RN6390 RNAIII-GFP reporter, AIP-induced, flow cytometry 3 h | 0.3% of 24,000 active | AID 527;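 active = share of bacteria positive for the green fluorescent reporter and its mean brightness both inhibited by 50% or more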;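 also: 0% = AIP-stimulated control and 100% = unstimulated bacteria without AIP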
An asterisk follows results filed as active. Rows were chosen to be rich in hits. Some 0.99% of all compounds tested hit in one or more screens of this group.

Results for COc1ccc(OC)c(NC2c3ccccc3C(=O)N2c2cccnc2)c1 (stereo unspecified) ?
Prostate diff: 13; 26S disassembly: 3; S aureus QS inh: -5

How did COC(=O)Cn1c2c(c3cc(C)ccc31)CCCC2 do in these assays?
Prostate diff: 9; 26S disassembly: -1; S aureus QS inh: 1

How did CC(C)(C)NC(=O)CC(CC(=O)O)c1ccccc1 (stereo unspecified) do in these assays?
Prostate diff: 4; 26S disassembly: 2; S aureus QS inh: 0

What do the screens show for `COc1ccccc1NC(=O)c1nc[nH]c1C(=O)Nc1ccccc1OC`?
Prostate diff: 35*; 26S disassembly: 7; S aureus QS inh: 1

How did CNC(=O)CN(c1ccc(C(C)C)cc1)S(C)(=O)=O do in these assays?
Prostate diff: 4; 26S disassembly: -2; S aureus QS inh: 0

How did Cn1c(=O)n(CCc2ccccc2)c(=O)c2c1nc1n2CCN1Cc1ccco1 do in these assays?
Prostate diff: 3; 26S disassembly: 1; S aureus QS inh: 96*

Results for CCn1cc(C(=O)NCc2ccc(Cl)cc2)c(=O)c2cc(S(=O)(=O)N3CCOCC3)ccc21 ?
Prostate diff: 15; 26S disassembly: -3; S aureus QS inh: 0

How did COc1ccc(-c2cc(C(F)(F)F)nc(N3CCN(c4ccc(F)cc4)CC3)n2)cc1OC do in these assays?
Prostate diff: 7; 26S disassembly: 0; S aureus QS inh: 7

Results for CSc1nc(-c2ccccc2O)nc(-c2ccccc2O)n1 ?
Prostate diff: 27; 26S disassembly: 0; S aureus QS inh: -3

What do the screens show for `COC(=O)c1c(-c2cccs2)csc1NC(=O)CN1CCOCC1`?
Prostate diff: 13; 26S disassembly: 1; S aureus QS inh: -1

Results for CCOC(=O)c1ccc2nc3c(cc2c1)CCS3 ?
Prostate diff: 6; 26S disassembly: 1; S aureus QS inh: -1

What do the screens show for `CCOC(=O)c1ccc(NC(=O)Cn2cc3c(n2)CCC(C)C3)cc1` (stereo unspecified)?
Prostate diff: 9; 26S disassembly: 1; S aureus QS inh: 4

Results for Cn1c(SCCN2CCCCC2)nnc1-c1ccccc1Br ?
Prostate diff: 9; 26S disassembly: -1; S aureus QS inh: 0

Results for Cc1ccc(-c2nnn(CC(=O)N(CC(=O)NC3CCCCC3)c3cnc4ccccc4c3)n2)o1 ?
Prostate diff: 4; 26S disassembly: 0; S aureus QS inh: 8

What do the screens show for `CC(C)c1ncc(C(O)c2cccc3ccccc23)n1C` (stereo unspecified)?
Prostate diff: 3; 26S disassembly: 2; S aureus QS inh: 0

How did N#Cc1cc2c(nc1SCC(=O)Nc1sc3c(c1C#N)CCC3)CCCCC2 do in these assays?
Prostate diff: 13; 26S disassembly: 105*; S aureus QS inh: 21

Results for Cc1ccc(Cn2ccc(NC(=O)c3cc(-c4ccc5c(c4)OCO5)on3)n2)cc1 ?
Prostate diff: 16; 26S disassembly: 1; S aureus QS inh: 6

What do the screens show for `CCOc1ccc(C2CC(c3ccc(F)cc3)n3ncnc3N2)cc1` (stereo unspecified)?
Prostate diff: 10; 26S disassembly: 0; S aureus QS inh: 1

How did Cc1noc(C)c1S(=O)(=O)N(CCc1ccccc1)Cc1ccccc1 do in these assays?
Prostate diff: 9; 26S disassembly: -2; S aureus QS inh: 7

What do the screens show for `CCOc1ccc(/C=c2\sc3nc(-c4ccco4)nn3c2=O)cc1OCC`?
Prostate diff: 7; 26S disassembly: 42*; S aureus QS inh: 15

How did CCCN1Cc2cccc(C(=O)Nc3ccc(N4CCN(CC)CC4)cc3)c2C1=O do in these assays?
Prostate diff: 13; 26S disassembly: 6; S aureus QS inh: -1

What do the screens show for `Cc1ccc(Cn2ccc(NC(=O)c3cc(-c4ccc(Br)cc4)on3)n2)cc1`?
Prostate diff: 35*; 26S disassembly: 2; S aureus QS inh: -2

Results for Cc1cc(=O)n2nc(N3CCCC(C(=O)NCCCN4CCc5ccccc5C4)C3)sc2n1 (stereo unspecified) ?
Prostate diff: 38*; 26S disassembly: -2; S aureus QS inh: 2

Results for CCOC(=O)Cn1c(=O)oc2cc(S(=O)(=O)Nc3ccc(N(CC)CC)cc3C)ccc21 ?
Prostate diff: 12; 26S disassembly: 3; S aureus QS inh: 90*

What do the screens show for `Cc1ccc(-n2ncc3c(=O)n(CC(=O)NCC4CCCO4)cnc32)cc1` (stereo unspecified)?
Prostate diff: 22; 26S disassembly: 2; S aureus QS inh: 3

Compound activity from PubChem BioAssay.
